# Where “and” joins values, the source holds several entries; their conditions need not be identical. Equal entries are not always repeated. Inconclusive results are not listed. Values without a mark were called inactive. Calls of active or inactive are those of the source. The call rests on the fitted dose curve; in most records, active means well fitted cell-killing curve with a large enough effect; inconclusive means small, poorly fitted or top-dose-only effect, or effect the other way; inactive means no such curve, though single readings can be large or run the other way.
# Test: Viability qHTS for spleen associated tyrosine kinase inhibitor (SYKi) drug resistant MV4-11 cells (AID 1963824); further: nearly all actives have a fitted effect of over 35% in size
# Details: SYKi-resistant MV4-11 viability, CellTiter-Glo, 72 h; series mostly up to 45 µM; viability, % of control: at the top concentration
# In short: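 SYK-inhibitor-resistant MV4-11 AML cells were seeded at 500 per well onto compound and cultured 72 hours (37 °C, 5% CO2). CellTiter-Glo was then added, and after 10 min at room temperature, luminescence gave viability.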
# Potency means the concentration at half of the fitted maximal effect.
SMILES,Potency,"viability, % of control"
C[C@H](Nc1ncnc2nc[nH]c12)c1nc2ccc(F)cc2c(=O)n1-c1ccccc1,651 nM (active),
C=CC(=O)NCNC(=O)C=C,,71.4% [at 91.9 µM]
COP(=S)(OC)Oc1ccc(S(=O)(=O)N(C)C)cc1,,67.9%
Nc1nc(N)nc(NC2CC2)n1,,75%
CCCN1CCC[C@@H]2Cc3nc(N)ncc3C[C@H]21,,71.2%
NCCc1cc(O)c(O)cc1O,,82.9%
O=C(CCl)c1ccc(Cl)cc1Cl,,82.5%
COc1cc(CC(C)N)cc2c1OCO2 (configuration not stated),,94.3% [at 91.9 µM]
C[C@H](N)[C@H](O)c1ccc(O)c(O)c1,,69.5%
CN(C)CCc1c[nH]c2cccc(OP(=O)(O)O)c12,,73.1% [at 91.9 µM]
C=CCC1(C(C)CC)C(=O)NC(=O)NC1=O (configuration not stated),,84.4%
CCCOC(=O)c1cncn1C(C)c1ccccc1 (configuration not stated),,86.1%
O=C(CCCN1CCC2(CC1)C(=O)NCN2c1ccccc1)c1ccc(F)cc1,,71.4%
Clc1cccc(SC2CCNCC2)n1,,73.1%
Oc1cc(Cl)ccc1Oc1ccc(Cl)cc1Cl,7.85 µM (active) and 16.8 µM (active),
C[CH2][Hg][S]c1ccccc1C(=O)O,,92.1%
C[C@]12COC(=O)C[C@@H]1CC[C@@H]1[C@@H]2CC[C@@]2(C)[C@H]1CC[C@]2(C)O,,70.4%
CCCCOC(=O)c1ccccc1C(=O)OCc1ccccc1,17200 nM (active),
O=[N+]([O-])c1cc([As](=O)(O)O)ccc1O,,79.4%
Cc1ccc(-c2nc3ccc(C)cn3c2CC(=O)N(C)C)cc1,,97.6%
C#CCOC(C(=O)OCCN(C)C)(c1ccccc1)c1ccccc1,,73.9%
c1ccc2nc(N3CCNCC3)ccc2c1,,79.1%
